Reference: PubChem BioAssay AID1159580 (chemical genetic matrix, 2015)
Among all 5,500 compounds or so, about 2,000 (36%) were called active. About 18% were inconclusive and are not listed. Rule as the data show it: active = normalized growth mostly below about 0.91 (no sharp cut-off); inconclusive = no clear call, values can overlap the other calls; inactive = mostly above about 0.92. This is one part of the list.

Assay: chemical genetic growth profiling, strain panel (AID 1159580);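 also: tested at 20 µM; growth read once vehicle control cultures reached saturation at 30 °C; 1 = growth at the plate median or of vehicle wells; lower values mean less growth of the strain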
Conditions: S. cerevisiae deletion strains, growth OD

Measured: normalized growth

CCC(C)C(=O)O[C@H]1C[C@H](O)C=C2C=C[C@H](C)[C@H](CC[C@@H](O)C[C@@H](O)CC(=O)O)C21 (stereo not given in full)
inactive: locus YAL021C, strain ccr4, hits give low values 1.02 | locus YAL026C, strain drs2, hits give low values 1.03 | locus YAL030W, strain snc1, hits give low values 1 | locus YBL061C, strain skt5, hits give low values 1.01 | locus YBR009C, strain hhf1, hits give low values 0.966 | locus YBR023C, strain chs3, hits give low values 1.02 | locus YBR171W, strain sec66, hits give low values 1 | locus YBR231C, strain swc5, hits give low values 0.976 | locus YBR279W, strain paf1, hits give low values 1.02 | locus YCL011C, strain gbp2, hits give low values 1.02 | locus YCL016C, strain dcc1, hits give low values 1.03 | locus YCL061C, strain MRC1, hits give low values 1.01 | locus YCL069W, strain vba3, hits give low values 1.01 | locus YCR088W, strain abp1, hits give low values 1 | locus YDL005C, strain med2, hits give low values 1.03 | locus YDL040C, strain nat1, hits give low values 0.993 | locus YDR001C, strain nth1, hits give low values 1.01 | locus YDR069C, strain doa4, hits give low values 1.01 | locus YDR159W, strain sac3, hits give low values 0.937 | locus YDR195W, strain ref2 0.952 | locus YDR297W, strain sur2, hits give low values 1.01 | locus YDR334W, strain swr1, hits give low values 0.994 | locus YDR335W, strain msn5, hits give low values 1.02 | locus YDR392W, strain spt3, hits give low values 0.987 | locus YEL003W, strain gim4, hits give low values 1.02 | locus YEL037C, strain rad23, hits give low values 1.02 | locus YEL061C, strain CIN8 (second series), hits give low values 0.986 | locus YER015W, strain faa2, hits give low values 1 | locus YER016W, strain bim1, hits give low values 1.06 | locus YER111C, strain swi4, hits give low values 1.02 | locus YER155C, strain BEM2 (second series), hits give low values 1.02 | locus YFR010W, strain ubp6, hits give low values 0.995 | locus YGL167C, strain pmr1, hits give low values 1 | locus YGL173C, strain kem1, hits give low values 1.02 | locus YGL227W, strain vid30, hits give low values 1 | locus YGL240W, strain doc1, hits give low values 1.04 | locus YGL253W, strain hxk2, hits give low values 1.02 | locus YHR013C, strain ard1, hits give low values 1.02 | locus YHR027C, strain rpn1, hits give low values 1.01 | locus YHR030C, strain SLT2, hits give low values 0.977 | locus YHR079C, strain IRE1, hits give low values 0.975 | locus YHR142W, strain chs7, hits give low values 1.02 | locus YJL092W, strain hpr5, hits give low values 1.01 | locus YJL095W, strain BCK1 (second series), hits give low values 1.02 | locus YJL095W, strain BCK1, hits give low values 0.965 | locus YJL115W, strain asf1, hits give low values 1.01 | locus YJL129C, strain trk1, hits give low values 1.02 | locus YJL154C, strain vps35, hits give low values 1.01 | locus YJL164C, strain tpk1, hits give low values 1.01 | locus YJL166W, strain qcr8, hits give low values 0.992 | locus YJL187C, strain SWE1, hits give low values 1.01 | locus YJR066W, strain TOR1, hits give low values 0.907 | locus YKL160W, strain elf1, hits give low values 1.05 | locus YKR026C, strain gcn3, hits give low values 0.99 | locus YKR091W, strain srl3, hits give low values 1 | locus YLL001W, strain dnm1, hits give low values 0.961 | locus YLL026W, hits give low values 1 | locus YLL041C, strain sdh2, hits give low values 0.991 | locus YLR027C, strain aat2, hits give low values 1 | locus YLR113W, strain HOG1, hits give low values 1 | locus YLR221C, strain rsa3, hits give low values 0.998 | locus YLR258W, strain gsy2, hits give low values 1.03 | locus YLR262C, strain YPT6 (second series), hits give low values 1.12 | locus YLR320W, strain mms22, hits give low values 0.963 | locus YLR342W, strain FKS1, hits give low values 1.02 | locus YLR357W, strain rsc2, hits give low values 1 | locus YLR370C, strain arc18, hits give low values 1.02 | locus YLR384C, strain iki3, hits give low values 0.991 | locus YML120C, strain ndi1, hits give low values 1.02 | locus YMR058W, strain fet3, hits give low values 1.01 | locus YMR125W, strain sto1, hits give low values 1.04 | locus YMR129W, hits give low values 1 | locus YMR205C, strain PFK2, hits give low values 0.972 | locus YMR231W, strain pep5, hits give low values 1 | locus YNL071W, strain lat1, hits give low values 1 | locus YNL183C, strain NPR1, hits give low values 0.902 | locus YNL209W, strain ssb2, hits give low values 1.01 | locus YNL248C, strain rpa49, hits give low values 1.03 | locus YNL322C, strain KRE1 (second series), hits give low values 1.06 | locus YNR049C, strain mso1, hits give low values 1.01 | locus YOR001W, strain rrp6, hits give low values 0.992 | locus YOR070C, strain gyp1, hits give low values 1 | locus YOR080W, strain dia2, hits give low values 0.999 | locus YOR083W, strain WHI5, hits give low values 1.01 | locus YOR106W, strain vam3, hits give low values 1.04 | locus YOR231W, strain MKK1, hits give low values 0.954 | locus YOR265W, strain rbl2, hits give low values 1 | locus YOR270C, strain vph1, hits give low values 0.946 | locus YOR290C, strain snf2, hits give low values 1.05 | locus YPL051W, strain arl3, hits give low values 1.06 | locus YPL078C, strain atp4, hits give low values 1.05 | locus YPL106C, strain sse1, hits give low values 1.02 | locus YPL240C, strain hsp82, hits give low values 1.01 | locus YPL256C, strain CLN2, hits give low values 1.01
active: locus YDR137W, strain rgp1, hits give low values 1.3 [resistant]
